# Bioassay records from PubChem.
# Shown are actives, neighbours in structure and some others; about 1.1% of the full set was active somewhere.
# LmPK inhibitor: qHTS Assay for Inhibitors of Leishmania Mexicana Pyruvate Kinase (LmPK); AID 1721, 2009; 290,000 compounds, 0.37% hits; Potency, µM (top dose mostly 57.5 µM), for inactives: at the top dose activity change, negative = inhibition, usual class: inhibitors; Q27686; purified LmPK, Kinase-Glo ATP luminescence, 1 h; further: on the % scale 0 is the no-effect control and ±100 the full control effect
# Target sequence (Q27686 whole entry, looked up): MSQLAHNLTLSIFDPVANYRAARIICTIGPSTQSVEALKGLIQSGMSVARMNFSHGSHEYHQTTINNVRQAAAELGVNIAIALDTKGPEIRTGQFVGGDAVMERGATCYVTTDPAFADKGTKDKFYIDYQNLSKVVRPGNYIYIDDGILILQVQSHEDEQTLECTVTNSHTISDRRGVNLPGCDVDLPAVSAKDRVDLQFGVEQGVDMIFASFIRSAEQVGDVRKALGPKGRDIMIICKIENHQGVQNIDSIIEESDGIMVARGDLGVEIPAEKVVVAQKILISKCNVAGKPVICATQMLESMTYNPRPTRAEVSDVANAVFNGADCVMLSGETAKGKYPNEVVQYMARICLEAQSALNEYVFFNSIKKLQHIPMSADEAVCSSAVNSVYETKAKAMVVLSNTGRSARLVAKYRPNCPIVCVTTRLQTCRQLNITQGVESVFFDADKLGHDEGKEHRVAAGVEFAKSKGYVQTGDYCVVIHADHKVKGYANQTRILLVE
#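 Screened at intermediate enzyme activity to detect both inhibitors and activators: LmPK at 0.1 nM, with a 0.5 nM enzyme column as activation reference. PEP 0.5 mM, ADP 0.1 mM; ATP detected by luminescence after 1 h.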
# SARS PLP yeast: qHTS of Yeast-based Assay for SARS-CoV PLP. S. cerevisiae expressing SARS-CoV PLpro, growth rescue. Potency, µM (titrated, usually from 32.9 µM), for the others: top-dose activity, positive = growth rescue, usual class: activators. 330,000 compounds, 0.19% hits. AID 485353, 2010; calls by dose curve; further: 0% is about no effect; nearly all actives have a fitted effect of over 55% in size
# TbPYK inhibitor: qHTS of Trypanosoma Brucei Inhibitors; pyruvate kinase (Trypanosoma brucei), Q57TT1; TbPYK enzyme, Kinase-Glo Plus ATP luminescence, 45 min; Potency, µM (titrated, usually from 76.8 µM), for the others: top-dose activity, negative = inhibition, actives largely listed as inhibitors; 410,000 compounds, 0.12% hits; further: on the % scale 0 is the no-effect control and ±100 the full control effect; nearly all actives have a fitted effect of over 50% in size
#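 Assay buffer: 50 mM TEA pH 7.2, 100 mM KCl, 10 mM MgCl2, 0.05% BSA, 0.01% Tween-20. Pyruvate kinase from T. brucei plus substrate met compound, then ADP (130 uM final). Luminescence was read post 45 min RT.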
# RE007 growth inh: qHTS Assay for Inhibitors of the HIV-1 protein Vpr | Potency, µM (series often up to 92.2 µM), without a hit: at the highest dose activity change, negative = less growth, most hits filed as inhibitors | S. pombe RE007 Vpr strain, BacTiter-Glo ATP luminescence, 24 h | 360,000 compounds, 0.21% hits; active means well fitted falling curve with a large enough effect; inconclusive means small, poorly fitted or top-dose-only effect; inactive means no such curve, though single readings can be large or run the other way; further: on the % scale 0 is the no-effect control and ±100 the full control effect; nearly all actives have a fitted effect of over 50% in size
#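 Fission yeast RE007 carrying one integrated HIV-1 vpr copy, seeded at OD 0.01 in PMG+AL medium with 23 nL pinned compound. Grown 24 h at 30 degrees; viability read by BacTiter-Glo luminescence after 5 min.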
# Giardia FBPA inh-1: qHTS Assay for Inhibitors of Fructose-1,6-bisphosphate Aldolase from Giardia Lamblia | A8B2U2 | purified Giardia FBPA | Potency, µM (top dose mostly 59.6 µM), inactives show at the highest dose activity, negative = inhibition, most hits filed as inhibitors | 290,000 compounds, 0.71% hits | AID 2451, 2010; further: on the % scale 0 is the no-effect control and ±100 the full control effect; nearly all actives have a fitted effect of over 55% in size
#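 Giardia FBPA (40 nM reagent) was preincubated 10 min at RT with compound (up to 57.5 uM final), then substrate plus GAPDH/TPI/NAD/arsenate coupling system with diaphorase/resazurin was added; resorufin fluorescence (525/598 nm) was read after 20 min.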
# Giardia growth: qHTS Assay for Inhibitors of Fructose-1,6-bisphosphate Aldolase from Giardia Lamblia: Giardia lamblia growth inhibition | shares compounds with Giardia FBPA inh-1 | AID 2785, 2010 | 1,500 compounds, 5% hits | Giardia lamblia trophozoite growth inhibition | Potency, µM (titrated, usually from 57.5 µM), for inactives: top-dose activity change, negative = inhibition, usual class: inhibitors;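 further: trophozoites exposed to compound for 48 h at 37 °C; on the % scale 0 is the no-effect control and ±100 the full control effect; nearly all actives have a fitted effect of over 70% in size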
# Mammalian tox: qHTS Assay for Inhibitors of Fructose-1,6-bisphosphate Aldolase from Giardia Lamblia: Mammalian cellular toxicity. shares compounds with Giardia FBPA inh-1. mammalian cell viability counter-screen, qHTS. Potency, µM (series often up to 57.5 µM), for inactives: top-dose viability change, negative = toxicity, hits mostly inhibitors. 1,500 compounds, 4% hits. AID 2786, 2010;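 further: Chinese hamster ovary cells used as mammalian cytotoxicity surrogate; viability measured as cellular ATP by luminescence; compound exposure lasted 48 h before reading; on the % scale 0 is the no-effect control and ±100 the full control effect; nearly all actives have a fitted effect of over 60% in size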
# Giardia FBPA inh-2: qHTS Assay for Inhibitors of Fructose-1,6-bisphosphate Aldolase from Giardia Lamblia: Primary screen confirmation | shares compounds with Giardia FBPA inh-1 | purified Giardia aldolase enzyme activity, qHTS | Potency, µM (series often up to 57.5 µM), inactives show at the highest dose activity change, negative = inhibition, usual class: inhibitors | 1,500 compounds, 5% hits; further: on the % scale 0 is the no-effect control and ±100 the full control effect; nearly all actives have a fitted effect of over 45% in size
# Rabbit FBPA inh: qHTS Assay for Inhibitors of Fructose-1,6-bisphosphate Aldolase from Giardia Lamblia: Rabbit FBPA Selectivity; Potency, µM (titrated, usually from 57.5 µM), for the others: at the top dose activity, negative = inhibition, hits mostly inhibitors; shares compounds with Giardia FBPA inh-1; 1,500 compounds, 4% hits; Rabbit muscle FBPA enzyme inhibition, selectivity counter-screen; AID 2794, 2010; further: on the % scale 0 is the no-effect control and ±100 the full control effect; nearly all actives have a fitted effect of over 60% in size
# GAPDH counter: qHTS Assay for Inhibitors of Fructose-1,6-bisphosphate Aldolase from Giardia Lamblia: Coupling assay counterscreen confirmation; AID 2795, 2010; 1,500 compounds, 6% hits; Potency, µM (highest dose often 57.5 µM), for the others: at the highest dose activity change, negative = inhibition, usual class: inhibitors; GAPDH coupling enzyme counterscreen, biochemical, qHTS; shares compounds with Giardia FBPA inh-1; further: on the % scale 0 is the no-effect control and ±100 the full control effect; nearly all actives have a fitted effect of over 55% in size
# * marks the source's active call; other numbers are inactive results; u = inconclusive; x = no result shown; [ ] = remark or other dose. Unless noted, the call rests on the fitted dose curve; in most records, active means well fitted curve in the direction sought with a large enough effect; inconclusive means small, poorly fitted or top-dose-only effect, or another doubt; inactive means no such curve, though single readings can be large; an effect the other way counts as inactive or inconclusive. Potency means the concentration at half of the fitted maximal effect.
SMILES,LmPK inhibitor,SARS PLP yeast,TbPYK inhibitor,RE007 growth inh,Giardia FBPA inh-1,Giardia growth,Mammalian tox,Giardia FBPA inh-2,Rabbit FBPA inh,GAPDH counter
CC(=O)NCCNc1nc2cc(-c3ccccc3C)sc2c(=O)n1C,x,x,1%,32%,x,x,x,x,x,x
COC(=O)c1c(SC)nc2ccccc2c1OCc1ccccc1C,x,x,-1%,x,x,x,x,x,x,x
COc1cc(OC)cc(C(=O)NNC(=O)c2ccccn2)c1,-4%,22%,-12%,-2%,2%,x,x,x,x,x
Fc1ccccc1-n1c(-c2ccc3ccccc3n2)n[nH]c1=S,-12%,-2%,u,-17%,-23%,x,x,x,x,x
C/C(=N\Nc1ccc2nncn2n1)c1ccccn1,-10%,-3%,-8%,25%,7.9µM*,u,u,-1%,5%,u
Cc1nnc(N/N=C/c2cccc(OCc3ccc(Cl)c(Cl)c3)c2)n1N,-3%,-26%,2%,-7%,18µM*,u,1%,u,-19%,u
CC1=C(C(=O)Nc2ccccc2C)C(c2cccs2)n2nc(SCc3ccccc3)nc2N1 (stereo unspecified),x,x,6%,x,x,x,x,x,x,x
COc1ccc(OC)c(N=Cc2c(O)c3ccccc3oc2=O)c1,0%,3%,-1%,-2%,-25%,x,x,x,x,x
CC(=O)N1CCc2c(sc3c2c(=O)n(-c2ccccc2)c(=O)n3CC(=O)NCC2CCCO2)C1 (stereo unspecified),7%,-4%,-7%,23%,10µM*,-4%[38.3 µM],-13%,-27%,-15%,-9%
Cc1c(N2C(=O)/C(=C3\C(=O)N(CC(=O)O)c4ccccc43)SC2=S)c(=O)n(-c2ccccc2)n1C,-10%,1%,-5%,-16%,10µM*,29%,21%,u,-19%,u
O=C(Cc1ccccc1)N1CCN(CCCc2ccccc2)CC1,-9%,2%,6%,-9%,25µM*,50%,1%,-2%,8%,7%
Cc1nc(NC(=O)CN2CCN(c3ccccc3F)CC2)sc1C(=O)N(C)C,5%,1%,3%,-18%,3.2µM*,0%[10.4 µM],-1%,4%,5%,-13%
O=C(CCN1CCN(CCO)CC1)N1c2ccccc2Sc2ccc(C(F)(F)F)cc21,-11%,4%,-4%,-3%,7.9µM*,-14%,2%,-3%,0%,2%
O=c1nc(N/N=C/c2ccccn2)cn[nH]1,-16%,-25%,-13%,15%,0.71µM*,-25%[38.3 µM],u,8%,-9%,-6%
CCC(C)c1ccc(NC(=O)CN(C)CC(=O)Nc2cccc(OC)c2)cc1 (stereo unspecified),-5%,-20%,-1%,11%,16µM*,u,3%,-7%,-3%,-3%
Cn1ncc(Br)c1C(=O)N/N=C/c1cccc(OC2CSC2)c1,5%,11%,-7%,-18%,u,-1%[38.3 µM],-6%,32µM*,35µM*,35µM*
CC(=O)c1cccc(Nc2c3c(nc4nc(-c5cccs5)nn24)CCCC3)c1,x,x,-11%,x,x,x,x,x,x,x
CC(=O)Nc1ccc2sc(NC(=O)CN3CCOCC3)nc2c1,5%,5%,-3%,5%,4.5µM*,u,-17%,7%,10%,0%
NC(=S)N/N=C1\c2ccccc2-c2c(C(=O)O)cccc21,-20%,16%,4%,-17%,4µM*,4%[10.4 µM],2%,6%,3%,11%
O=c1c(O)c(-c2ccc(O)c(O)c2)oc2ccccc12,x,x,x,x,-27%,x,x,x,x,x
CC1(C)Oc2cc(N)c([N+](=O)[O-])cc2O1,3%,-5%,-12%,-2%,0%,x,x,x,x,x
CS(=O)(=O)N1CCC[C@@]2(CCN(c3ccccn3)C2)C1,x,x,-1%,x,-9%,x,x,x,x,x
Cc1cc(C)c(S(=O)(=O)Nc2cccc3cccnc23)c(C)c1,x,x,x,x,-3%,x,x,x,x,x
c1ccc(Nc2c(-c3c[nH]c4ccccc34)nc3ccccn23)cc1,x,x,2%,x,x,x,x,x,x,x
CCC(C)NC(=O)CN1C(=O)c2cccc3cccc1c23 (stereo unspecified),0%,4%,-21%,1%,11%,x,x,x,x,x
CCOC(=O)c1ccc(N2C(=O)c3n[nH]c(-c4cccs4)c3C2c2ccc(O)c(OC)c2)cc1 (stereo unspecified),x,x,-1%,x,x,x,x,x,x,x
CCc1ccccc1NC(=O)C1(C)Cc2ccccc2C(=O)O1 (stereo unspecified),x,x,-1%,x,x,x,x,x,x,x
CCN1CCN(CCOCCOc2ccccc2-c2ccccc2)CC1,-1%,-1%,x,x,18µM*,11%[10.4 µM],-9%,7%,-2%,2%
